Test results taken from PubChem BioAssay (EPA / NIEHS).
Active and inactive are the calls of the source. Rule for the calls: active = hit-call score of the fitted dose curve at least 0.9, where 1 is the maximum; inactive = score below 0.9.

Read-out: Matrix Metallopeptidase 1 (MMP1), MMP1 (gene 4312)
Experiment: BSK_hDFCGF_MMP1: BioMAP Diversity Plus: hDFCGF Assay for Matrix Metallopeptidase 1 (MMP1) Biomarker Activity (AID 2283064)
Details: primary human foreskin fibroblasts; actives raise or lower the signal
Experimental: BSK_hDFCGF is a cell-based, multiplexed-readout assay that uses foreskin fibroblast, a human skin primary cell, with measurements taken at 24 hours after chemical dosing in a 96-well plate.BSK_hDFCGF_MMP1 is an assay component measured in the BSK_hDFCGF assay. It measures MMP-1 antibody related to regulation of gene expression using ELISA technology.Data from the assay component BSK_hDFCGF_MMP1 was analyzed into 1 assay endpoint. This assay endpoint, BSK_hDFCGF_MMP1, was analyzed with bidirectional fitting relative to DMSO as the negative control and baseline of activity. Using a type of binding reporter, gain or loss-of-signal activity can be used to understand changes in the signaling as they relate to the gene MMP1. Furthermore, this assay endpoint can be referred to as a primary readout, because this assay has produced multiple assay endpoints where this one serves a signaling function. To generalize the intended target to other relatable targets, this assay endpoint is annotated to the protease intended target family, where the subfamily is matrix metalloproteinase.
The levels of cell surface (or secreted, indicated by the prefix "s") biomarker endpoints were measured by ELISA. Overt cytotoxicity to cells in confluent adherent cultures (all systems other than the BT system) was assessed by measuring total protein levels using sulforhodamine B (SRB) staining in parallel cultures at the time of biomarker measurements, indicated as SRB endpoints. For proliferation assays for adherent cell types, individual cell types are cultured at sub-confluence and relative cell numbers quantified by SRB staining at time points optimized for each system (48 h: 3C and CASM3C systems; 72 h: BT and HDF3CGF systems; 96 h: SAg system). SRB was performed by staining cells with 0.1% SRB after fixation with 10% TCA and reading wells at 560 nm.Viability and proliferation of PBMC (T cells) was quantified by Alamar Blue reduction for the SAg and BT systems. For PBMC viability (referred to as PBMC Cytotoxicity within the assay endpoint names), cells were plated (75,000/well in a 96-well plate) and then chemical samples added for 1 h before addition of activators, SEB and TSST-1 (20 ng/mL final concentration each). Cells were incubated for 90 h. Then, Alamar Blue (20 uL/well) (Invitrogen, Cat DAL1100) was added for 6 h, and the plates were read with a fluorescence microplate reader at 546/580 nm (excitation/emission). For PBMC proliferation, cells were plated and activated as above but incubated for only 16 h prior to addition of Alamar Blue. Plates were read after 6 h.

Structure (SMILES)	outcome	AC50
CC(=O)OC1CC(C)OC(C)O1 (stereo not given)	inactive	–
O=C(O)CC(O)(CC(=O)O)C(=O)O	inactive	–
Cc1occc(=O)c1O	inactive	–
COC(=O)CCCC(=O)OC	inactive	–
CC(COCC(C)OC(=O)c1ccccc1)OC(=O)c1ccccc1 (stereo not given)	inactive	–
CCCCCCCCCCCCCCCCO	inactive	–
O=Cc1ccccc1C=O	inactive	–
C=CCCCCCCCCCCCC	inactive	–
CCC(C)N(C)C(=O)c1cc2ccccc2c(-c2ccccc2Cl)n1 (stereo not given)	inactive	–
CCN(CC)CCOc1ccc(C(=C(Cl)c2ccccc2)c2ccccc2)cc1	–	13.2 µM (active)
O=C1CCCCC1	inactive	–
NCCOCCOCCN	inactive	–
CS(=O)(=O)c1ccc([C@@H](C[C@H]2CCC(=O)C2)C(=O)Nc2cnccn2)cc1Cl	inactive	–
CCCCC(CC)COP(=O)(OCC(CC)CCCC)OCC(CC)CCCC (stereo not given)	inactive	–
CC(=O)O[C@]1(C(C)=O)CC[C@H]2[C@@H]3C=C(Cl)C4=CC(=O)[C@@H]5C[C@@H]5[C@]4(C)[C@H]3CC[C@@]21C	inactive	–
O=[Si]=O	inactive	–
O=C(O)CN(CC(=O)O)CC(=O)O	inactive	–
CSc1ccc(Oc2ccc(S(N)(=O)=O)cc2CN(C)C)cc1C	inactive	–
c1ccc2occc2c1	inactive	–
O=C(N[C@@H](c1ccccc1)[C@@H]1CCCCN1)c1cccc(C(F)(F)F)c1Cl	inactive	–

Structure (SMILES)	outcome	AC50
CC(C)c1cccc(C(C)C)c1NC(=O)NS(=O)(=O)c1cc(C(C)(C)O)co1	inactive	–
OCC(O)CO	inactive	–
CN(C)CCCN1c2ccccc2Sc2ccc(Cl)cc21	–	31.5 µM (active)
Cc1cc(SC2=C(O)C[C@@](CCc3ccc(N)cc3)(C(C)C)OC2=O)c(C(C)(C)C)cc1CO	inactive	–
O=C1OC(c2ccc(O)cc2)(c2ccc(O)cc2)c2ccccc21	inactive	–
CC(=O)O	inactive	–
CC(N)=O	inactive	–
CC(C)COC(=O)CCCCC(=O)OCC(C)C	inactive	–
OCC(CO)n1cnc(-c2ccc(F)cc2)c1-c1ccnc(Oc2ccccc2)n1	–	0.909 µM (active)
CCCC(=O)O	inactive	–
N[C@@H](Cc1c[nH]c2ccccc12)C(=O)O	inactive	–
NC1CCCCC1	inactive	–
O=C(O)c1cccnc1	inactive	–
CC(C)(C)c1ccccc1	inactive	–
CC(C)OC(=O)C(C)(C)Oc1ccc(C(=O)c2ccc(Cl)cc2)cc1	inactive	–
CC(=O)[C@@]1(O)CC[C@H]2[C@@H]3CCC4=CC(=O)CC[C@]4(C)[C@H]3CC[C@@]21C	inactive	–
Cc1c(C)c2c(c(C)c1O)CCC(C)(COc1ccc(CC3SC(=O)NC3=O)cc1)O2 (stereo not given)	–	24.8 µM (active)
Cc1cc(Cc2ccc(N)c(C)c2)ccc1N	inactive	–
O=C1NC(=O)C(c2ccccc2)(c2ccccc2)N1	inactive	–
Oc1ccc(O)cc1	–	33 µM (active)
